# Experimental data taken from the supplement of paper PMC10849652.
# The full data set covers some 7,900 targets. This sample favours those with a hit. About 0.6% of all pairs of compound and target were hits. Unmarked numbers belong to inactive results.
# How the values were obtained:
# Assay in all cases: log2 fold change, soluble protein after heating vs DMSO (PISA); higher = thermal stabilisation; K562 cells, 10 uM, 30 min; active = over 0.2 and 3.5 SD of the protein, either way, in both replicates (recomputed)
# [1] = compound: CN1CCN(CCOc2cc(OC3CCOCC3)c3c(Nc4c(Cl)ccc5c4OCO5)ncnc3c2)CC1 [saracatinib]
# How it was run: (§1)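 K562 cells at 2×10^6 cells/mL were treated with 10 μM compound for 30 min. Aliquots were heated for 3 min across 48°C-58°C, pooled, and extracted in PBS with 0.5% NP-40 at 4°C; soluble protein was the supernatant after 21,000xg for 90 min. Soluble protein was quantified by TMTpro 16plex LC-MS/MS with channel sums equalised, and reported as log2 fold change in thermal stability against DMSO controls, with values from duplicates.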
# [2] = compound: CN1CCN(c2nc(C3=C(c4c[nH]c5ccccc45)C(=O)NC3=O)c3ccccc3n2)CC1 [sotrastaurin]
# How it was run: as §1
# [3] = compound: CN1CCc2c(c3ccccc3n2Cc2ccc(C(=O)NO)cc2)C1 [Tubastatin A]
# How it was run: as §1
# [4] = compound: CNC(=O)C1=CC=CC=C1NC2=NC(=NC=C2Cl)NC3=C(C=C(C=C3)N4CCOCC4)OC
# How it was run: as §1
# [5] = compound: CNC(=O)c1ccc(Nc2ncc(C(F)(F)F)c(NCc3nccnc3N(C)S(C)(=O)=O)n2)cc1 [defactinib]
# How it was run: as §1
# [6] = compound: CNCc1ccc(-c2[nH]c3cc(F)cc4c3c2CCNC4=O)cc1 [rucaparib]
# How it was run: as §1
# [7] = compound: CNc1nc(-c2ccc3c(N)n[nH]c3c2)cc(N2C[C@@H](C(=O)NC3CCCCC3)CC[C@H]2C)n1
# How it was run: as §1
# [8] = compound: COC(=O)N[C@@H](C)CNc1nccc(-c2cn(C(C)C)nc2-c2cc(Cl)cc(NS(C)(=O)=O)c2F)n1 [encorafenib]
# How it was run: as §1
# [9] = compound: COC(=O)[C@H](CCSC)NC(=O)C1=C(C=C(C=C1)NC[C@H](CS)N)C2=CC=CC=C2
# How it was run: as §1
# [10] = compound: COC1=CC=C(C=C1)CN2C=CC3=C2C=C(C=C3)C(=O)NO
# How it was run: as §1
# [11] = compound: CON(C)C(=O)N1N=C(c2cc(F)ccc2F)S[C@@]1(CCCN)c1ccccc1 [filanesib]
# How it was run: as §1
# [12] = compound: COc1cc(C(=O)O)ccc1NC(=O)[C@@H]1N[C@@H](CC(C)(C)C)[C@](C#N)(c2ccc(Cl)cc2F)[C@H]1c1cccc(Cl)c1F [idasanutlin]
# How it was run: as §1
# [13] = compound: COc1cc(Nc2ncc3c(n2)-c2ccc(Cl)cc2C(c2c(F)cccc2OC)=NC3)ccc1C(=O)O [alisertib]
# How it was run: as §1
# [14] = compound: COc1cc2nc(-c3cc(F)ccc3O)nc(N[C@@H]3CNC[C@H]3C(C)(C)O)c2cc1OC
# How it was run: as §1
# [15] = compound: COc1cc2ncnc(Nc3ccc(F)c(Cl)c3)c2cc1OCCCN1CCOCC1 [gefitinib]
# How it was run: as §1
# [16] = compound: COc1cccc2cc(-c3nc([C@H]4CC[C@H](C(=O)O)CC4)n4ncnc(N)c34)[nH]c12
# How it was run: as §1
# [17] = compound: CS(=O)(=O)CCNCc1ccc(-c2ccc3ncnc(Nc4ccc(OCc5cccc(F)c5)c(Cl)c4)c3c2)o1 [lapatinib]
# How it was run: as §1
# [18] = compound: CS(=O)(=O)N1CCN(Cc2cc3nc(-c4cccc5[nH]ncc45)nc(N4CCOCC4)c3s2)CC1 [pictilisib]
# How it was run: as §1
# [19] = compound: CN1CC[C@H](c2c(O)cc(O)c3c(=O)cc(-c4ccccc4Cl)oc23)[C@H](O)C1 [alvocidib]
# How it was run: as §1
# [20] = compound: CO[C@H]1C[C@@H]2CC[C@@H](C)[C@@](O)(O2)C(=O)C(=O)N2CCCC[C@H]2C(=O)O[C@H]([C@H](C)C[C@@H]2CC[C@H](n3cnnn3)[C@H](OC)C2)CC(=O)[C@H](C)/C=C(\C)[C@@H](O)[C@@H](OC)C(=O)[C@H](C)C[C@H](C)/C=C/C=C/C=C/1C [zotarolimus]
# How it was run: as §1
# Chain of UniProt P05091 (P05091 whole entry, looked up): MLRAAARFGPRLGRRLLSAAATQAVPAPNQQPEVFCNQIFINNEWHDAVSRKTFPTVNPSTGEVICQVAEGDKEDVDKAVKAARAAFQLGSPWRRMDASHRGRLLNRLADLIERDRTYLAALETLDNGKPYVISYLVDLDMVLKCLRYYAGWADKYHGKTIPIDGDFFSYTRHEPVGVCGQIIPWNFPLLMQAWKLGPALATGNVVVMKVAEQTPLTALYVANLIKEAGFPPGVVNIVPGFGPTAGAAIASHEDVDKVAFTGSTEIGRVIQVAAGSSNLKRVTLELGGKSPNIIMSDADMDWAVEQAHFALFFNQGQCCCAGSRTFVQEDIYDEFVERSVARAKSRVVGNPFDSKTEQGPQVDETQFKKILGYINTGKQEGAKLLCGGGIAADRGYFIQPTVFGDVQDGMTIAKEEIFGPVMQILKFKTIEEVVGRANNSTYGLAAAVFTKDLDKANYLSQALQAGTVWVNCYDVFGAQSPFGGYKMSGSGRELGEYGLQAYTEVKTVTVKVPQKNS
# Chain of UniProt P18846 (P18846 whole entry, looked up): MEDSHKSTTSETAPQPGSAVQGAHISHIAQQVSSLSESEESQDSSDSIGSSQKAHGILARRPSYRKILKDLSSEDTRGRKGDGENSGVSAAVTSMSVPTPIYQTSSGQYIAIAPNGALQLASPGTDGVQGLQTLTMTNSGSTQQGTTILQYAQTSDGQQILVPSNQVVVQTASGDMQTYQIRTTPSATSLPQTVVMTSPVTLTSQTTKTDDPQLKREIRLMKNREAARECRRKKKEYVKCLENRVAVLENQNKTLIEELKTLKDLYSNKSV
# Chain of UniProt Q96P47 (Q96P47 whole entry, looked up): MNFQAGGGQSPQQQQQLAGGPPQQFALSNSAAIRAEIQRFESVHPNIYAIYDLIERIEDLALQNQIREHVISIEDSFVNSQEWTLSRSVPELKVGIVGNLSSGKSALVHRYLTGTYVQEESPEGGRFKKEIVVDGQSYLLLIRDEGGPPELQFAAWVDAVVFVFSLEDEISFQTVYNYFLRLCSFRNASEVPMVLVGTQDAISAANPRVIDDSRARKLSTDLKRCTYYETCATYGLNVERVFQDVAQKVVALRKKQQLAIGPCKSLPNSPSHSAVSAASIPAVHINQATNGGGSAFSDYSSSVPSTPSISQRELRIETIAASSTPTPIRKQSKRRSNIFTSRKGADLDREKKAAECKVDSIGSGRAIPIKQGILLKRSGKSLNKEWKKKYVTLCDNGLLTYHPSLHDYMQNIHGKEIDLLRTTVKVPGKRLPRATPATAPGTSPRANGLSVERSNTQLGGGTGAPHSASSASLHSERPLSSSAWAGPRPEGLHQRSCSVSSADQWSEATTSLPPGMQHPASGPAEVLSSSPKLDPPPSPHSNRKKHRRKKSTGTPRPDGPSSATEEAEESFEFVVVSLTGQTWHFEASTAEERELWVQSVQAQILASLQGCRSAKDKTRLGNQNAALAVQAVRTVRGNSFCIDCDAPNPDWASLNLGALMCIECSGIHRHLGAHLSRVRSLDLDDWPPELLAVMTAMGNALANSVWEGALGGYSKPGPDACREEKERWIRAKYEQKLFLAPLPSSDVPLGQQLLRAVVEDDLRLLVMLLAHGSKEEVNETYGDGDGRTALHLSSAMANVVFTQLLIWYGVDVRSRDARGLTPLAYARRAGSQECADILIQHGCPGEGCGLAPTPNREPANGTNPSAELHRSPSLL
# Chain of UniProt Q13825 (Q13825 whole entry, looked up): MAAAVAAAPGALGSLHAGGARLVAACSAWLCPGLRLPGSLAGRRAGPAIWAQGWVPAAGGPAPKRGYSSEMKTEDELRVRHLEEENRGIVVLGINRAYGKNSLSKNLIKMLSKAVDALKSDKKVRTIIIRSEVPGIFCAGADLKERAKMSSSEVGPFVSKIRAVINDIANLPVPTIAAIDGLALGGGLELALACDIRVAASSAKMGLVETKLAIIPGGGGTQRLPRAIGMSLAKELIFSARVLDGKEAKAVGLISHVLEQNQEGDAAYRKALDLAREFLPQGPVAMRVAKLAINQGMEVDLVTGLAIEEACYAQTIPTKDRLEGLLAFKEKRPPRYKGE
# Chain of UniProt Q7Z591 (Q7Z591 whole entry, looked up): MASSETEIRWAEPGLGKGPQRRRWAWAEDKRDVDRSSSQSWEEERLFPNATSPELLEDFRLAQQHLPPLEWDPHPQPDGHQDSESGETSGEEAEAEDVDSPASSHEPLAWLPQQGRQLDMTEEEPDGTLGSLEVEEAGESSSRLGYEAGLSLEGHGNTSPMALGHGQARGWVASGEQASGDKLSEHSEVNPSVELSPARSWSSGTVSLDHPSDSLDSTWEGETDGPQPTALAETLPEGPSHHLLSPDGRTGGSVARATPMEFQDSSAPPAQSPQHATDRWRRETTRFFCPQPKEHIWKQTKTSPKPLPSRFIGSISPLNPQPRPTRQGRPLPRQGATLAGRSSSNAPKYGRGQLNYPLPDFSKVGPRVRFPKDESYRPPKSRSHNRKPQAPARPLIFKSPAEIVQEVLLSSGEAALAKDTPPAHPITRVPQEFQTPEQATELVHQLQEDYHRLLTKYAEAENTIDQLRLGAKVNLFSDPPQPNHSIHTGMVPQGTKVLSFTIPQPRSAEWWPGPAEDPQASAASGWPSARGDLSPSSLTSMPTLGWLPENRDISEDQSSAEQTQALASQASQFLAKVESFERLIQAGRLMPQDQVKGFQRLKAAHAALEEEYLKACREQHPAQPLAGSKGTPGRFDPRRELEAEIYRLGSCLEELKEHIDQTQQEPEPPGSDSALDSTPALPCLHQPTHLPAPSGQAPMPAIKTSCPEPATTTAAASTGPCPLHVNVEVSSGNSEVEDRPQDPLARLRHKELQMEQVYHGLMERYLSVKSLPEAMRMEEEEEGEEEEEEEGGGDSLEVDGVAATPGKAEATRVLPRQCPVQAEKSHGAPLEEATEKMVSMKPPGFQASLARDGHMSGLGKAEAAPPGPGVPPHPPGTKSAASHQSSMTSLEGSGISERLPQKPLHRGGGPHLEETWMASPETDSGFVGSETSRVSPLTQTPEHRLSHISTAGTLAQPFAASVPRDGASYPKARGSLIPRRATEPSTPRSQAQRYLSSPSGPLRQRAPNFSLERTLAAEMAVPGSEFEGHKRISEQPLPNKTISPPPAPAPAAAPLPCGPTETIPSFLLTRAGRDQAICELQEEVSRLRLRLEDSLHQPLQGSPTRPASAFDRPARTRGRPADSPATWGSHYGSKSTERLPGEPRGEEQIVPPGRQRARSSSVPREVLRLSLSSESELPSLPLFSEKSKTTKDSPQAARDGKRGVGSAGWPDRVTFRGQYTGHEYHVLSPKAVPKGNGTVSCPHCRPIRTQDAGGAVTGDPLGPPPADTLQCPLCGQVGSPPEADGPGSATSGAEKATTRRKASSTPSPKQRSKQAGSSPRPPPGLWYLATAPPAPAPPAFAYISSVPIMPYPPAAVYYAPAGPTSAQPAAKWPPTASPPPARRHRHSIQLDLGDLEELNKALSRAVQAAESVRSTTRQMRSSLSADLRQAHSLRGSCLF
# Chain of UniProt Q9HC16 (Q9HC16 whole entry, looked up): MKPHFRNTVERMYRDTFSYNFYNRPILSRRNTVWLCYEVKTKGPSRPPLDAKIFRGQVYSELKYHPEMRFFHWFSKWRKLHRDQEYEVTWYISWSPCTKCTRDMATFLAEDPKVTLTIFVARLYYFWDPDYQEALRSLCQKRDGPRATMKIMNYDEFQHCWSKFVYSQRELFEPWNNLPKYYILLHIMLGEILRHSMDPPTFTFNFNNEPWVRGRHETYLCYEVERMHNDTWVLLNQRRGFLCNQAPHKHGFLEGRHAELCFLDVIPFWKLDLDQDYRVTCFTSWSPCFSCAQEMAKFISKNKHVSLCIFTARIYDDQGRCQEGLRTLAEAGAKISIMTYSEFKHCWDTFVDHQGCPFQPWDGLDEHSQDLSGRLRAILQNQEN
# Chain of UniProt P40617 (P40617 whole entry, looked up): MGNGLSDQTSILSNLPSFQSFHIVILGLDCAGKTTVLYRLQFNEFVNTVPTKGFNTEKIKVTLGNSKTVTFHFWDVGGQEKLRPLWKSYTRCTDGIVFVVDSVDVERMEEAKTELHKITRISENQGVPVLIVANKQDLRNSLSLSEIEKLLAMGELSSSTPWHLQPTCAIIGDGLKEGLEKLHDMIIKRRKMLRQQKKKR
# Chain of UniProt Q04771 (Q04771 whole entry, looked up): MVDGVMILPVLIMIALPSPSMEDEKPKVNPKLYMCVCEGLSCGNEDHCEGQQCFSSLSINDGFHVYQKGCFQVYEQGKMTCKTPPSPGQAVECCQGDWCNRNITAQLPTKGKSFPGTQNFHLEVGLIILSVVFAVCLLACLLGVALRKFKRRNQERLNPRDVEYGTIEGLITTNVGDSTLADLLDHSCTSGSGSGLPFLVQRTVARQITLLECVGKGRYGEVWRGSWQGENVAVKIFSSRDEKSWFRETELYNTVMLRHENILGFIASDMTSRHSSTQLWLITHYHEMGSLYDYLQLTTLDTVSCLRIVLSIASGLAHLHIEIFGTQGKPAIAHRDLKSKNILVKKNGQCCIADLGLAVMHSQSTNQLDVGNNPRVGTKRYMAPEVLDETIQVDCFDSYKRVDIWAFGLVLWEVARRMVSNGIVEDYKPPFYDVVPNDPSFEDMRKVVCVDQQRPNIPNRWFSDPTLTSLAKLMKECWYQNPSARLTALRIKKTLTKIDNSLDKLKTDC
# Chain of UniProt P17707 (P17707 whole entry, looked up): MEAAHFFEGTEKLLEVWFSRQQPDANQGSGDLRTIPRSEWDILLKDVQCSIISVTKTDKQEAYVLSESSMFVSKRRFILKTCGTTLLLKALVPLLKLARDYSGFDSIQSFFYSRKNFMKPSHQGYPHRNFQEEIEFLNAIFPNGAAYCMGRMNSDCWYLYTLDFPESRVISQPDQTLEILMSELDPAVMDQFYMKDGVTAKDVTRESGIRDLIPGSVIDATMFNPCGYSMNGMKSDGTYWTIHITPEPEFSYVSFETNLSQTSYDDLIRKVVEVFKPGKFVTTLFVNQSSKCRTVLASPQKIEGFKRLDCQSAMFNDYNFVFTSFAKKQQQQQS
Target,log2 fold change [1],log2 fold change [2],log2 fold change [3],log2 fold change [4],log2 fold change [5],log2 fold change [6],log2 fold change [7],log2 fold change [8],log2 fold change [9],log2 fold change [10],log2 fold change [11],log2 fold change [12],log2 fold change [13],log2 fold change [14],log2 fold change [15],log2 fold change [16],log2 fold change [17],log2 fold change [18],log2 fold change [19],log2 fold change [20]
APOBEC3G (UniProt Q9HC16),0.046,0.023,-0.045,-0.093,-0.097,0.152,-0.121,-0.263,0.038,-0.012,0.066,0.039,-0.092,0.047,-0.074,-0.053,0.046,,,
ALDH2 isoform 2 (UniProt P05091),,0.161,0.005,,0.06,-0.255,,0.097,-0.003,,0.013,0,,0.166,,,-0.266,-0.035,,
ARFIP1 isoform 2 (UniProt P53367),0.026,-0.041,,-0.268,,,0.279,,,-0.225,-0.082,,-0.17,-0.013,-0.067,-0.068,0.05,-0.154,,
ANGEL1 (UniProt Q9UNK9),,,0.089,,-0.076,,,,0.095,0.024,,,,,,,,,,
AARSD1 (UniProt Q9BTE6),0.008,,,0.08,,0.014,0.165,-0.042,,-0.659,,-0.071,0.08,0.036,0.157,-0.016,0.069,,-0.15,0.055
ARL4A (UniProt P40617),,,,,,,,,,,,0.056,0.042,,,0.094,,,,
BAP18 isoform 3 (UniProt Q8IXM2),,,0.301,-0.129,,,,,,,,,-0.033,,,0.12,,-0.093,,
AIF1 (UniProt P55008),,0.025,,0.15,0.032,,,,-0.046,,0.038,0.052,,0.083,,,0.053,,,
ABCA4 (UniProt P78363),,-0.249,0.246,-0.152,,0.006,,0.006,,0.394,0.076,-0.02,-0.071,,0.014,-0.007,,0.135,0.277,0.031
BSCL2 isoform 4 (UniProt Q96G97),-0.019,,0.03,-0.025,-0.113,,-0.122,,-0.071,,,-0.132,-0.037,-0.248,0.021,0.069,0.048,0.126,-0.164,0.076
AMD1 (UniProt P17707),,-0.017,0.014,0.02,0.082,-0.08,,0.023,0.042,-0.009,-0.128,-0.193,-0.023,0.024,0.041,0.058,-0.034,0.043,,
ARHGAP25 isoform 4 (UniProt P42331),0.249,,0.079,-0.023,0.02,0.168,0.131,0.212,-0.212,,,-0.123,-0.068,,0.08,-0.11,,0.085,-0.128,-0.077
AUH (UniProt Q13825),0.184,,0.152,0.003,-0.055,0.065,-0.062,-0.005,0.006,-0.107,,-0.074,0.175,-0.036,,0.034,0.056,-0.071,0.016,0.009
ATXN7L3 isoform 2 (UniProt Q14CW9),,0.098,,-0.038,,0.669 (active),,0,,-0.158,-0.02,0.193,-0.191,,0.052,0.035,,,,
ADPRH (UniProt P54922),,-0.067,0.213,-0.011,-0.076,,,,0.028,0.098,-0.088,,-0.099,0.135,0.013,-0.033,0.05,-0.107,,
ASB6 (UniProt Q9NWX5),,-0.029,,-0.078,-0.033,0.124,,-0.094,0.031,0.298,0.008,-0.029,-0.214,-0.083,-0.034,0,-0.055,0.157,,
ACVR1 (UniProt Q04771),,-0.081,-0.042,0,-0.095,0.029,-0.106,0.122,-0.156,,-0.022,-0.156,-0.096,0.133,,-0.13,-0.004,0.248,0.047,-0.371
AP2S1 (UniProt M0QZ21),,,0.335,,,,,,,,,,,,,,,,,
ACTBL2 (UniProt Q562R1),-0.054,0.179,,0.158,0.432,-0.711,0.035,0.239,0.15,,0.171,0.533,0.521,-0.085,0.348,-0.105,-0.079,-0.541,,
ATF1 (UniProt P18846),,-0.098,-0.068,-0.052,0.045,-0.128,,-0.07,0.024,,0.097,-0.082,-0.101,-0.071,0.052,0.006,-0.011,-0.039,0.081,-0.51 (active)
ACSL6 isoform 1 (UniProt Q9UKU0),-0.041,0.177,-0.076,-0.048,0.155,,-0.007,,0.021,,-0.054,,-0.013,,0.103,0.123,,0.051,,
AKNA (UniProt Q7Z591),,-0.017,,-0.074,,,,,,,0.04,,,0.205,,,-0.059,,-0.066,0.01
BDH2 (UniProt Q9BUT1),-0.088,0,,-0.061,-0.021,,0.015,,-0.039,0.022,-0.007,-0.039,0.071,0.065,,-0.001,0.012,0.007,-0.177,0.098
AGAP3 isoform 4 (UniProt Q96P47),,-0.233,0.166,-0.033,,0.178,,-0.104,,-0.051,0.24,0.12,-0.073,0.079,0.28,-0.1,0.038,,-0.011,-0.02
ACTR3B (UniProt Q9P1U1),,,-0.01,-0.004,0.037,,,,-0.01,0.407 (active),,,,0.022,-0.213,,-0.056,-0.021,,
